From PubChem BioAssay
CYP2C9 inhib = human CYP2C9 inhibition | P11712 | inhibition, % at 5 µM | CYP2C9 Supersomes, luciferin-H conversion, luminescence | 96,000 tested, 20% active;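 active = blocking of liver enzyme CYP2C9 beyond about 50% at 5 µM, limit read from the data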
CYP2C9 activ = activators of human CYP2C9 | P11712 | recombinant CYP2C9, luciferin-H conversion, luminescence; hits give high values; factor 1 = untreated enzyme, 0 = blocked | activation factor at 5 µM | 96,000 tested, 1.4% active | AID 1024;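 active = activation factor of 2 or more for CYP2C9 at a 5 µM dose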;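 also: 0 = sulfaphenazole-blocked wells and 1 = vehicle-only wells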
Cav32 inh = inhibitors of human Cav3.2 T-type calcium channel; Cav3.2-expressing cells, Fluo-4 calcium fluorescence FDSS; hits give low values; AID 449739; O95180; 100,000 tested, 4% active; B-score at 10 µM;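 active = single-dose well whose peak fluorescence ratio is a statistical outlier from its plate by either plate-standardised score or position-corrected B-score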
CYP2C19 inhib = blocks human cytochrome P450 2C19 | P33261 | CYP2C19 Supersomes, luciferin-H EGE luminescence, 30 min | inhibition, % at 5 µM | 96,000 tested, 21% active | AID 778;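 active = CYP2C19 inhibition above a set limit at 5 µM in the primary screen, cut at about 50% in these data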;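 also: plate controls were negative control wells for no effect and 2.5 mM tranylcypromine positive control for full effect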
Target sequence (P33261 whole entry, looked up): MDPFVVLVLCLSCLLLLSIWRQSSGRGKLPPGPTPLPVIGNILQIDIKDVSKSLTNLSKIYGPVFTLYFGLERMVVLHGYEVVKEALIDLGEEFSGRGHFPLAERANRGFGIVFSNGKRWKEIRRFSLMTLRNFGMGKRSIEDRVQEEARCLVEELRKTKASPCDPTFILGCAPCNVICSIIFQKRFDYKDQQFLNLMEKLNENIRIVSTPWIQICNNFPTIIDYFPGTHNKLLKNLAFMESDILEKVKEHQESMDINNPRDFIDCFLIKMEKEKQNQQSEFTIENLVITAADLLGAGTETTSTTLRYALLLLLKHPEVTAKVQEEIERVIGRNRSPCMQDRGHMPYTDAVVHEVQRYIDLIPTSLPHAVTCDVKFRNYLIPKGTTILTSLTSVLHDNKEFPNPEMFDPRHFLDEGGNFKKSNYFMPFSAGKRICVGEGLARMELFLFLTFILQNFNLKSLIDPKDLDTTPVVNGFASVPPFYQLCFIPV
CYP2C19 activ = activators of human cytochrome P450 2C19. 96,000 tested, under 10 active. P33261. AID 1025. recombinant CYP2C19, luciferin-H EGE luminescence; hits give high values; 0 = fully inhibited enzyme, 1 = untreated enzyme. activation factor at 5 µM;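 active = activation factor of at least 2 at 5 µM in the primary screen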;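 also: 0 = wells with 2.5 mM tranylcypromine and 1 = vehicle-only wells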
* = called active by the depositor; · = no result given. Sampled rows, rich in hits. Any-hit rate of the full collection: about 27%.

SMILES | CYP2C9 inhib | CYP2C9 activ | Cav32 inh | CYP2C19 inhib | CYP2C19 activ
COc1cccc(CC(=O)Nn2c(C)nc3ccccc3c2=O)c1 | 87* | 0.1 | 0.61 | 40 | 0.6
S=C(c1cn(CCOc2ccccc2)c2ccccc12)N1CCCC1 | 48 | 0.5 | -0.16 | 25 | 0.7
Nc1ccc(N2CCCCCC2)cc1 | 22 | 0.8 | 0.71 | 64* | 0.4
COC(=O)CSc1nc(-c2ccccc2)cc(-c2ccco2)c1C#N | 89* | 0.1 | -1.4 | 49 | 0.5
Clc1ccc(OCc2nnc(SCc3nnc(-c4ccccc4)o3)o2)c(Cl)c1 | 32 | 0.7 | -6.1* | 92* | 0.1
COc1ccccc1-n1c(SCC(=O)N2CCOCC2)nc(O)c(Cc2ccccc2)c1=O | -18 | 1.2 | -0.75 | -18 | 1.2
Cc1ccc(C2CC(c3ccccc3Cl)n3nc(N)nc3N2)cc1 (centres undefined) | 6 | 0.9 | -0.26 | 24 | 0.8
COc1ccc(S(=O)(=O)N2CCN(S(=O)(=O)c3ccc(C(F)(F)F)cc3)CC2)cc1C | 4 | 1 | 0.47 | 3 | 1
C=CCn1c(SCC(=O)c2cc(C)n(CCOC)c2C)nc2sc(C)c(C)c2c1=O | 28 | 0.7 | 0.93 | 22 | 0.8
Cc1cnc(NC(=O)CSc2nnc(-c3cccs3)n2C)s1 | 12 | 0.9 | 0.49 | 24 | 0.8
COC(=O)C1=C(N)Oc2cc(C)n(Cc3ccccc3)c(=O)c2C1c1ccccc1 (centres undefined) | 75* | 0.3 | -2.6 | 45 | 0.6
Oc1ccc2ccccc2c1C=Nc1cc(C(F)(F)F)ccc1N1CCCC1 | 30 | 0.7 | -1.6 | -1 | 1
O=C1c2ccccc2C(=O)N1CCCc1nc2ccccc2c(=O)n1Cc1ccco1 | 14 | 0.9 | 0.76 | 7 | 0.9
COc1cccc(C(=O)O/N=C(\N)c2ccncc2)c1 | 70* | 0.3 | -0.76 | 82* | 0.2
COc1ccc(S(=O)(=O)N2CCC(C(=O)NCc3ccccn3)CC2)cc1Cl | -120 | 2.2* | -0.13 | 32 | 0.7
CCCn1c(-c2ccc(OC)cc2)nc2ccccc21 | 10 | 0.9 | -1.6 | 11 | 0.9
O=C(CSc1nc(Cc2ccccc2)nc2ccccc12)Nc1ccc2c(c1)OCCO2 | 24 | 0.8 | 0.0018 | 5 | 1
CCOC(=O)CSc1nnc(CNC(=O)c2cccs2)n1CCc1ccccc1 | 14 | 0.9 | -0.33 | 36 | 0.6
CCc1ccc(OCc2nnc(SCCN3CCOCC3)n2C)cc1 | 6 | 0.9 | 1.1 | -4 | 1
Cc1csc(N(C(=O)c2cccc(S(=O)(=O)N(C)C)c2)c2ccccc2)n1 | 0 | 1 | -0.11 | 11 | 0.9
COC/C=C/C1=CC2=CC(=O)C(C)(OC(=O)c3cnc4ccccc4n3)C(=O)C2=CN1CCc1c[nH]c2ccccc12 (centres undefined) | · | · | -0.68 | · | ·
NC(=O)CSc1nnc2sc3ccccc3n12 | -13 | 1.1 | 0.78 | -5 | 1.1
Cn1c(SCCCC(=O)c2ccc(F)cc2)nnc1-c1ccncc1 | 59* | 0.4 | 0.69 | 71* | 0.3
c1ccc(-c2csc3ncn4nnnc4c23)cc1 | 11 | 0.9 | 0.11 | 12 | 0.9
COC(=O)c1ccc2c(=O)n(CCCCCC(=O)N3CCN(c4ccccc4)CC3)c(=O)[nH]c2c1 | 56* | 0.4 | -0.77 | 53* | 0.5
SMILES | CYP2C9 inhib | CYP2C9 activ | Cav32 inh | CYP2C19 inhib | CYP2C19 activ
CCOC(=O)c1ccc(-c2ccc(CO)o2)cc1 | 24 | 0.8 | 0.76 | 12 | 0.9
Cn1c(SCc2nnc(-c3ccccc3Br)o2)nc2sc3c(c2c1=O)CCC3 | 94* | 0.1 | -1.8 | 77* | 0.2
CC1(C)CC(=O)CC(C2(O)C(=O)N(Cc3ccccc3)c3ccccc32)O1 (centres undefined) | 1 | 1 | 0.98 | 17 | 0.8
Cc1ccc(C(=O)COC(=O)c2cnccn2)cc1 | -1 | 1 | 0.011 | 4 | 1
N#Cc1c(N)nc2c(c1N)CC(COc1ccccc1)O2 (centres undefined) | -8 | 1.1 | 0.0096 | -3 | 1
O=C1NC(c2ccccc2)(C(F)(F)F)C(=O)N1Cc1cccnc1 (centres undefined) | 51* | 0.5 | -0.19 | 84* | 0.2
COc1ccc(C(c2nnnn2Cc2cccs2)N2CCN(c3ccccc3F)CC2)cc1 (centres undefined) | 90* | 0.1 | -3.4* | 92* | 0.1
Clc1ccc2nc(SCc3nnc(-c4ccccc4)o3)[nH]c2c1 | 76* | 0.2 | · | 86* | 0.1
O=C(C1=C[C@@H](c2ccc(Br)cc2)C[C@@H](OCc2ccc(CO)cc2)O1)N1CCN(Cc2ccc3c(c2)OCO3)CC1 | · | · | -2.2 | · | ·
O=C(CSc1ccc2c(c1)OCCO2)Nc1ccc(Cl)cn1 | 26 | 0.7 | -0.0067 | 71* | 0.3
COc1ccc(OC)c(S(=O)(=O)N2CCC(C(=O)N3CCN(Cc4ccccc4)CC3)CC2)c1 | 55* | 0.5 | 0.28 | 42 | 0.6
Cc1sc(NC(=O)CSc2nnc(-c3ccc(F)cc3)o2)c(C#N)c1C | 72* | 0.3 | · | 70* | 0.3
COc1ccc(CNC(=O)CSc2nnnn2Cc2ccccc2)cc1 | 73* | 0.3 | -1.4 | 79* | 0.2
Cc1cc(C)n(CCc2nc(-c3ccc(C)o3)cs2)n1 | 13 | 0.9 | 0.57 | 19 | 0.8
Cc1ccc2c(c1)N(CC(=O)N1CCc3ccccc3C1)C(=O)CO2 | 25 | 0.8 | -0.46 | 84* | 0.2
CC(=O)CSc1ncnc2nc[nH]c12 | 13 | 0.9 | -0.21 | 22 | 0.8
O=C(Cn1c(=O)n(Cc2ccco2)c(=O)c2c3c(sc21)CCCC3)Nc1ccccc1 | 80* | 0.2 | -4.2 | 72* | 0.3
O=S(=O)(NCc1ccccc1Br)c1cccs1 | -24 | 1.2 | -0.51 | 38 | 0.6
O=C(NC1CC1)C1=C[C@@H](c2coc3ccccc3c2=O)C[C@@H](OCCCCO)O1 | · | · | 1.5 | · | ·
COc1ccc(C(c2nnnn2C2CCCC2)N2CCN(c3ccccc3)CC2)cc1 (centres undefined) | · | · | -5.2* | · | ·
O=C(OCc1nnc(-c2ccccc2)o1)c1cn(-c2ccccc2)nc1-c1ccccc1 | 91* | 0.1 | -1.8 | 55* | 0.5
Cc1nc(NCCc2ccccc2F)c(C#N)c(C)c1[N+](=O)[O-] | 68* | 0.3 | 0.068 | 26 | 0.7
Cc1ccc(O)c(NC(=S)NC(=O)c2ccc(-c3ccc(Cl)cc3)o2)c1 | · | · | -0.86 | · | ·
COc1cc(C2C(C(C)=O)=C(O)C(=O)N2CCc2c[nH]c3ccccc23)ccc1O (centres undefined) | 64* | 0.4 | 0.19 | -2 | 1
CC1(C)CC2CC(C)(CN2C(=O)c2cccs2)C1 (centres undefined) | 38 | 0.6 | -0.083 | 74* | 0.3
Cc1[nH]n(-c2ccccc2)c(=O)c1S(=O)(=O)c1ccccc1 | -44 | 1.4 | 0.36 | 88* | 0.1
Cc1cccc(N(C)C(=O)c2coc(=O)c3ccccc23)c1 | -83 | 1.8 | 0.1 | 19 | 0.8
CO[C@H]1C=CO[C@@]2(C)Oc3c(C)c(O)c4c(O)c(c5c(nc6cc(C)ccn65)c4c3C2=O)NC(=O)C(C)=CC=C[C@H](C)[C@H](O)[C@@H](C)[C@@H](O)[C@@H](C)[C@H](OC(C)=O)[C@@H]1C | · | · | -0.021 | · | ·
CC(OC(=O)c1cccs1)C(=O)NCc1ccccc1 (centres undefined) | 77* | 0.2 | 1.5 | 98* | 0
Cc1ccc(-n2ncc3c2ncn2c(C)nnc32)cc1C | 16 | 0.8 | -0.26 | -2 | 1
